The source of these data is PubChem BioAssay (EPA / NIEHS).

Structures are written as SMILES. “And” between values parts separate entries of the source, which are not always exact repeats. Equal entries are not always repeated. Inconclusive results are not listed. Some compounds were tested as several samples or in several runs, with calls that do not always agree. The source made the active and inactive calls. Rule for the calls, unless noted: active = hit-call score of the fitted dose curve at least 0.9, where 1 is the maximum; inconclusive = response in the unintended direction; inactive = score below 0.9.

The target of experiment [1] is human Dopamine Transporter (DAT), SLC6A3 (gene 6531) (UniProt Q01959). As to the kind of experiment: NVS_TR_hDAT: NovaScreen (NVS) Transporter Assay for human Dopamine Transporter (DAT) (AID 2283374).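 Note: activity means loss of bound radioligand signal relative to DMSO.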 The method in brief: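 hDAT membranes + tritiated/iodinated radioligand, competitive displacement; 1 h; filter scintillation readout. Single conc 25 uM (duplicate), then conc-response for actives. DMSO = negative control.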

Experiment [2] addresses Norway rat Vesicular Monoamine Transporter (VMAT2), neurotransmitter transporter, Slc18a2 (gene 25549) (UniProt Q01827). As to the kind of experiment: NVS_TR_rVMAT2: NovaScreen (NVS) Transporter Assay for Norway rat Vesicular Monoamine Transporter (VMAT2), neurotransmitter transporter (AID 2283376).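 Note: actives lower the bound radioligand signal below the DMSO level.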 The method, then: NVS_TR_rVMAT2 is a biochemical, single-readout assay that uses extracted gene-proteins from Rat forebrain in a tissue-based cell-free assay. Measurements were taken 1 hour after chemical dosing in a 96-well plate.NVS_TR_rVMAT2 is one of one assay component(s) measured or calculated from the NVS_TR_rVMAT2 assay. It is designed to make measurements of radioligand binding, a form of binding reporter, as detected with scintillation counting signals by Filter-based radiodetection technology.Data from the assay component NVS_TR_rVMAT2 was analyzed into 1 assay endpoint. This assay endpoint, NVS_TR_rVMAT2, was analyzed in the positive analysis fitting direction relative to DMSO as the negative control and baseline of activity. Using a type of binding reporter, loss-of-signal activity can be used to understand changes in the binding as they relate to the gene Slc18a2. Furthermore, this assay endpoint can be referred to as a primary readout, because the performed assay has only produced 1 assay endpoint. To generalize the intended target to other relatable targets, this assay endpoint is annotated to the transporter intended target family, where the subfamily is vesicular transporter.
Binding assays used specific radioligands (tritiated, iodinated) with non-radioactive competitive displacement ligands in agonist or antagonist protocols (as indicated) and various reference compounds and inhibitors to titrate specific binding to receptors and transporters. Most enzyme assays (CYPs, kinases, phosphatases, proteases, HDACs) used recombinant protein and specific substrates (fluorescence mostly, some colorimetric and radioactive) and inhibitors, followed by a biochemical separation of substrate and product. All assays for the biochemical HTS were initially run in duplicate at a single concentration (10 uM for CYP450 assays and 25 uM for all others). […] Each assay was run with positive and negative controls, and concurrent controls on every plate. The follow-up (secondary) screen tested active chemical-pairs in concentration series, as well as a few additional assays not tested in the primary screen, some selected negative inactives, and several cases re-run in the concentration series for confirmatory purposes.

In experiment [3] the target is human Norepinephrine Transporter (NET), SLC6A2 (gene 6530) (UniProt P23975). The experiment in a line: NVS_TR_hNET: NovaScreen (NVS) Transporter Assay for human Norepinephrine Transporter (NET) (AID 2283377).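 Note: cell-free membrane protein extracted from CHO cells expressing human NET.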 The method, boiled down: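 CHO cell extracts expressing the transporter; tritiated or iodinated tracer displaced competitively; filtration plus scintillation readout at 1 h. Single-point duplicates at 25 uM, concentration series for follow-up; activity = signal drop relative to DMSO.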

The target of experiment [4] is Estrogen receptor beta (Homo sapiens) (UniProt Q92731). The experiment in a line: OT_ER_ERbERb_1440: Odyssey Thera (OT) 24-hour HEK293T Protein-Complementation Assay for Estrogen Receptor-beta/-beta Homodimer (AID 2283380).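 Note: scored as signal increase over DMSO baseline for both agonists and antagonists.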 The method in brief: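 HEK293T cells stably expressing ER beta LBD (aa 310-547) homodimer fragment-complementation reporter, dosed 24 h. Cells formaldehyde-fixed, Draq5-stained; gain in nuclear (agonist) or nuclear plus cytoplasmic (antagonist) fluorescence versus DMSO read by laser scanning cytometry.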

The target of experiment [5] is Estrogen receptor (Homo sapiens) (UniProt P03372). The experiment in a line: OT_ERa_GFPERaERE_0480: Odyssey Thera (OT) 8-hour HeLa Transcription Induction Assay for Estrogen Receptor (AID 2283381; active = hit-call score of the fitted dose curve at least 0.9, where 1 is the maximum; inactive = score below 0.9). The method in brief: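 An 8 h HeLa transcription-induction format with a GFP reporter under ERE control, read by fluorescence microscopy; single endpoint fitted positively with DMSO as baseline.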

Experiment [6] shares this target. As to the kind of experiment: OT_ERa_GFPERaERE_0120: Odyssey Thera (OT) 2-hour HeLa Transcription Induction Assay for Estrogen Receptor (AID 2283382). The method, boiled down:
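Two-hour compound treatment of HeLa cells preceded microscopy imaging of an inducible fluorescent reporter. Image-based quantification gave one endpoint, analysed for signal increase relative to DMSO controls.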

Experiment [7] deals with Bile acid receptor (Homo sapiens) (UniProt Q96RI1). As to the kind of experiment: OT_FXR_FXRSRC1_1440: Odyssey Thera (OT) 24-hour HEK293T Protein-Complementation Assay for Farnesoid X receptor/SRC-1 Co-activator (AID 2283384). The method in brief:
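Single endpoint, analysed for increased fluorescence against DMSO controls. HEK293T cells carrying FXR and SRC-1 linked to complementary reporter halves were exposed to chemicals for 24 h before reading.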

In experiment [8] the target is Retinoic acid receptor RXR-alpha (Homo sapiens) (UniProt P19793). The experiment in a line: OT_NURR1_NURR1RXRa_0480: Odyssey Thera (OT) 8-hour HEK293T Protein Complementation Assay for Nurr1/retinoid X receptor (RXR) (AID 2283385). The method in brief: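 Gain in fluorescent complementation signal over DMSO, measured 8 hours after chemical dosing of human kidney HEK293T cells, indicated enhanced Nurr1–RXRα association.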

Experiment [9] deals with Agonist Androgen Response Element (ARE), AR (gene 367) (UniProt P10275). The experiment in a line: OT_AR_ARELUC_AG_1440: Odyssey Thera (OT) 24-hour CHO-K1 Luciferase Assay for Agonist Androgen Response Element (ARE) (AID 2283379). The method in brief: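 Gain-of-signal reporter endpoint: cells (CHO-K1, hamster) are treated 24 h, luciferin/ATP reagent added, and luminescence compared with DMSO baseline.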
Agonist Androgen Response Element (ARE), AR (gene 367), sequence (P10275 whole entry, looked up): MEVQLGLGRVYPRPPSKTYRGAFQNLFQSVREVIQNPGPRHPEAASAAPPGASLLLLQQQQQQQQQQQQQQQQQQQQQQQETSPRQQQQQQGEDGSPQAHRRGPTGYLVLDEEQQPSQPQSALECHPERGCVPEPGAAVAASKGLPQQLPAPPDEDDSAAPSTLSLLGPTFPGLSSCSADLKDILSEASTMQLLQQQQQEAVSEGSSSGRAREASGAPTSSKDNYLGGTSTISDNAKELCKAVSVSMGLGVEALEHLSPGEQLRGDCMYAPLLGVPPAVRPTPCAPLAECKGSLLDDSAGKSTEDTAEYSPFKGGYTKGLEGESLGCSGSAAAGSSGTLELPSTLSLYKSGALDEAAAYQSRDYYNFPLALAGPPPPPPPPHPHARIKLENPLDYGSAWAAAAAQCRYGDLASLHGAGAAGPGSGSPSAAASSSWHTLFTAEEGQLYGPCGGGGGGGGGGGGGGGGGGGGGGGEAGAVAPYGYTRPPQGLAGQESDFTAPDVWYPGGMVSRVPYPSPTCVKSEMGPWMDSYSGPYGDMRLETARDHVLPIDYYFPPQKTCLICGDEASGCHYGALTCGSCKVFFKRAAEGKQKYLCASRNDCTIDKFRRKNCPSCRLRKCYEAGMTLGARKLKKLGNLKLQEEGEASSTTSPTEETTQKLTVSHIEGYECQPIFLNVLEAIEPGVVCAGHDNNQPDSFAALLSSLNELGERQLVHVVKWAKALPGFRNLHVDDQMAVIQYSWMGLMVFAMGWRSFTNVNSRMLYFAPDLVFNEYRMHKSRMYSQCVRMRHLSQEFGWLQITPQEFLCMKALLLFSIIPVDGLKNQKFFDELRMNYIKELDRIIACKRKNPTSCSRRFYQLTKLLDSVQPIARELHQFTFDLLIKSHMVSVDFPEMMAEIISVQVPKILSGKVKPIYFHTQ

Estrogen receptor beta (Homo sapiens), sequence (Q92731 whole entry, looked up, the tested form may be a part): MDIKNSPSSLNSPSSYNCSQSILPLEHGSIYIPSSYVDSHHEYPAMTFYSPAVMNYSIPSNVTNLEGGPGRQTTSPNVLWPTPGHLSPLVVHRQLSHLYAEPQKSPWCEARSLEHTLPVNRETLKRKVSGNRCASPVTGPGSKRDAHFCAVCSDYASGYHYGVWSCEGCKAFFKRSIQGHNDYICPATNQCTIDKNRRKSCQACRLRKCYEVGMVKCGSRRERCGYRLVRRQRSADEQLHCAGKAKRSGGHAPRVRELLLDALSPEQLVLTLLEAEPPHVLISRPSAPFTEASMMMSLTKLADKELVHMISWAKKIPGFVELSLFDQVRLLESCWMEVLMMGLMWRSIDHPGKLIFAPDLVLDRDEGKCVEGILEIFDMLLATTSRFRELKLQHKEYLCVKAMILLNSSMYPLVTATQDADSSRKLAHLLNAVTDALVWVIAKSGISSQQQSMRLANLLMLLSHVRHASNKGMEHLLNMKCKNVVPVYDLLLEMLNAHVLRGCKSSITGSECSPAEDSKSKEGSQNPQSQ
Retinoic acid receptor RXR-alpha (Homo sapiens), sequence (P19793 whole entry, looked up): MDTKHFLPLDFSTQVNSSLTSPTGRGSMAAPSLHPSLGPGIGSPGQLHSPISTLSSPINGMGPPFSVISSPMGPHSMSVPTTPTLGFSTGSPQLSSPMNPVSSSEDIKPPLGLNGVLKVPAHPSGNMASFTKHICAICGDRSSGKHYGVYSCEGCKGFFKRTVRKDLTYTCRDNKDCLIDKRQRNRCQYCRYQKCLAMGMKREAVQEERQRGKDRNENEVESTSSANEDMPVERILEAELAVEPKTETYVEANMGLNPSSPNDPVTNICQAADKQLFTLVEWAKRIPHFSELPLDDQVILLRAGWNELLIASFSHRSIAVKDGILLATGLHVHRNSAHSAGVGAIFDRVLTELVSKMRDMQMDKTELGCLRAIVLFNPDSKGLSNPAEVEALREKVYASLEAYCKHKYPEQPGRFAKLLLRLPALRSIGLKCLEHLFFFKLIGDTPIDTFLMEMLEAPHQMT
Estrogen receptor (Homo sapiens), sequence (P03372 whole entry, looked up): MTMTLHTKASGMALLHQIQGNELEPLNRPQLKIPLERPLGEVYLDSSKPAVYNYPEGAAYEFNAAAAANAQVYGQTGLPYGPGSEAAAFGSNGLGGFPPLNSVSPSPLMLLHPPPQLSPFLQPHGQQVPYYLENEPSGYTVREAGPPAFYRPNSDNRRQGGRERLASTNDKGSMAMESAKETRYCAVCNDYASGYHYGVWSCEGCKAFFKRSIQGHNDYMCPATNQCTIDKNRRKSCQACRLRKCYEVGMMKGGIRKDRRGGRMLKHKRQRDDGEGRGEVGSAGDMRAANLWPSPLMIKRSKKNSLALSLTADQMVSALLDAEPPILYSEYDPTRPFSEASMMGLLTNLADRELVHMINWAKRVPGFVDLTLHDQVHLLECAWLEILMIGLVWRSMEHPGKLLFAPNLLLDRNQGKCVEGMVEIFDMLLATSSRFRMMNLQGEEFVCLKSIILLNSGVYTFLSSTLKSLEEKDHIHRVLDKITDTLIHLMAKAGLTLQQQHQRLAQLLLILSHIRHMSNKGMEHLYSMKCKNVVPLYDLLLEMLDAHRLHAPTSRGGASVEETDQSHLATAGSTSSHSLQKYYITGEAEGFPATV
Bile acid receptor (Homo sapiens), sequence (Q96RI1 whole entry, looked up): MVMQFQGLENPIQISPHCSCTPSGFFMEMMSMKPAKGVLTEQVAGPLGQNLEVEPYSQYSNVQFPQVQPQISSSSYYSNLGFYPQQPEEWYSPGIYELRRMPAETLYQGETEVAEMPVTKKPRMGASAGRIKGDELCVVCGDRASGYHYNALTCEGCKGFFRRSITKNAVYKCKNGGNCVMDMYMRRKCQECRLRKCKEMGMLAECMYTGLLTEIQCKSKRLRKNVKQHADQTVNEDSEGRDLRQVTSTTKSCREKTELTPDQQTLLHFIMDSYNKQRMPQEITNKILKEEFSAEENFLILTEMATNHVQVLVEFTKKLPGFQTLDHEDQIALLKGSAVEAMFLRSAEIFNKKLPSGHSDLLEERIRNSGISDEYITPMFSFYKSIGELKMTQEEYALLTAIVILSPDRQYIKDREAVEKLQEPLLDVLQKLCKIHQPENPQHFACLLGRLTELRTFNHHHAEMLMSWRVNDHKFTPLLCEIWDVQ
Norway rat Vesicular Monoamine Transporter (VMAT2), neurotransmitter transporter, Slc18a2 (gene 25549), sequence (Q01827 whole entry, looked up): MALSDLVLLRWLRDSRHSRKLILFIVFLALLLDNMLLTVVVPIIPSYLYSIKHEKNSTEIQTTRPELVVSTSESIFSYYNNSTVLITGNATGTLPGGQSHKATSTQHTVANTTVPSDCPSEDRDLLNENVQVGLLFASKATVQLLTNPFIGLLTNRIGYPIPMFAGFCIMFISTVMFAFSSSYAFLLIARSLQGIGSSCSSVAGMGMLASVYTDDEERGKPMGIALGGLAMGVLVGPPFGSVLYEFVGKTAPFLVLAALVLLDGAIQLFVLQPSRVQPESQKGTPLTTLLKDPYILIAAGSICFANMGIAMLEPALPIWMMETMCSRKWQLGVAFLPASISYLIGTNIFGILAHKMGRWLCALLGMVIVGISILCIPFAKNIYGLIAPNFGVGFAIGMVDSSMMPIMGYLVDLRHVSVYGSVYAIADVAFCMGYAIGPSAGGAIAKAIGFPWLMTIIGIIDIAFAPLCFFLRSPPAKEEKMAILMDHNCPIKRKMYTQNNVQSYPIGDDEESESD
human Norepinephrine Transporter (NET), SLC6A2 (gene 6530), sequence (P23975 whole entry, looked up): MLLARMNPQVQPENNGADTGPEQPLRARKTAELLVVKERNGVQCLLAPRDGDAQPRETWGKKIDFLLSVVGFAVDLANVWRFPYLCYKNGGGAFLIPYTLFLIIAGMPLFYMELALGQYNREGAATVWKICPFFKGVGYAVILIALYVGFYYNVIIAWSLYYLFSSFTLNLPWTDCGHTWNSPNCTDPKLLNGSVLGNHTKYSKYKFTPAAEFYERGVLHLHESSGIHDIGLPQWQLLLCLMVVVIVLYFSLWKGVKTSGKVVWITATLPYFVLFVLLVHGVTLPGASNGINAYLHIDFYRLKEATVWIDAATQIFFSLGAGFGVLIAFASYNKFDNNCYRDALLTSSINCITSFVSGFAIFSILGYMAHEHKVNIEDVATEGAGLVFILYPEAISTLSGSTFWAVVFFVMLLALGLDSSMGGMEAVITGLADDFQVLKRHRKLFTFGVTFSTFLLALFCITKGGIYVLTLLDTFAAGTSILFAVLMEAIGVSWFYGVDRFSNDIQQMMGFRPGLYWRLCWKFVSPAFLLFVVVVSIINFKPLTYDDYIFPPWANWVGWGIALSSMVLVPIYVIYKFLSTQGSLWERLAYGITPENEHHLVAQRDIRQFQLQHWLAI
human Dopamine Transporter (DAT), SLC6A3 (gene 6531), sequence (Q01959 whole entry, looked up): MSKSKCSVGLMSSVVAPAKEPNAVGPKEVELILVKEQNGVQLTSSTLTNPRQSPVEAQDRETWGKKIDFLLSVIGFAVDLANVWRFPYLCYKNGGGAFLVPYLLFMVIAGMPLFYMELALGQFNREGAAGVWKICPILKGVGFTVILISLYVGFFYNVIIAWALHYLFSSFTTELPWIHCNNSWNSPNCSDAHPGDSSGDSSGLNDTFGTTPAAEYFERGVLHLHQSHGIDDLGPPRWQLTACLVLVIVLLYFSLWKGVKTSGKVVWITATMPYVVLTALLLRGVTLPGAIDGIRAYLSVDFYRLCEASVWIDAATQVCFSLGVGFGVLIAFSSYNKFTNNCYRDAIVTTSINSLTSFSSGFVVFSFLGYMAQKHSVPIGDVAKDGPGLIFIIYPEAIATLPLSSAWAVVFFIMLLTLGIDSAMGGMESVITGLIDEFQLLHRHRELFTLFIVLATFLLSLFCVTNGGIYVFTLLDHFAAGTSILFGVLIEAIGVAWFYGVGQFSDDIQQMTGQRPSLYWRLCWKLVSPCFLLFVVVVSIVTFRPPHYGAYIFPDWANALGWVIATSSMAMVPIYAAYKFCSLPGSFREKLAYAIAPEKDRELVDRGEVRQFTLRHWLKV

One may read the AC50 as the midpoint of the concentration-response curve, whichever way the signal moves. With `COc1ccc(C(c2ccc(OC)cc2)C(Cl)(Cl)Cl)cc1`, the result in experiment [1], in experiment [2], in experiment [3] and in experiment [8] was inactive. Moreover, the AC50 in experiment [4] is 4.01 µM (active) and 3.74 µM (active) and 3.97 µM (active); in [5], 3.09 µM (active) and 3.24 µM (active) and 3.47 µM (active); in [6], 2.7 µM (active) and 2.88 µM (active) and 2.66 µM (active); in [7] it was 30.4 µM (active) and 35.6 µM (active) and 28.4 µM (active); in experiment [8] it was 66 µM (active).
Regarding `CCCCC(CC)COC(=O)c1ccccc1C(=O)OCC(CC)CCCC` (stereo unspecified), the result in experiment [2], in experiment [4], in experiment [5], in experiment [6], in experiment [7] and in [8] was inactive.
`COP(=S)(OC)Oc1nc(Cl)c(Cl)cc1Cl`: the outcome in [4], in experiment [5], in experiment [6] and in experiment [8] was inactive.
For `CC(Oc1ccc(Cl)cc1Cl)C(=O)O` (stereo unspecified), the result in experiment [5], in experiment [6] and in experiment [8] was inactive.
On to `CCON=C(CC)C1=C(O)CC(c2c(C)cc(C)cc2C)CC1=O` (stereo unspecified), for which the outcome in [9], in [5], in [6], in experiment [7] and in experiment [8] was inactive.
`O=C(O)COc1nc(Cl)c(Cl)cc1Cl`: the outcome in experiment [5], in experiment [6] and in experiment [8] was inactive.
`CNC(=S)S`: the call in experiment [4], in experiment [5] and in experiment [6] was inactive.
For `COc1cnc(OC)n2nc(NS(=O)(=O)c3c(OCC(F)F)cccc3C(F)(F)F)nc12`, the outcome in experiment [4], in experiment [5], in experiment [6] and in experiment [8] was inactive.
With `CCCN(CCC)c1c([N+](=O)[O-])cc(S(N)(=O)=O)cc1[N+](=O)[O-]`, the outcome in [4], in [5] and in [6] was inactive.
In the case of `COC(=O)c1ccccc1C(=O)OC`, the result in experiment [4], in experiment [5], in [6], in experiment [7] and in experiment [8] was inactive.
Regarding `CS/C(C)=N/OC(=O)N(C)SN(C)C(=O)O/N=C(\C)SC`, the outcome in [9], in experiment [4], in [6] and in [7] was inactive. Further, the AC50 in experiment [5] was 93.3 µM (active).
Consider `CC(C)Oc1cc(-n2nc(C(C)(C)C)oc2=O)c(Cl)cc1Cl`, for which the call in experiment [9], in [4], in experiment [5], in experiment [6] and in experiment [8] was inactive. For the same compound, the AC50 in [7] was 58.7 µM (active); in [8], 50 µM (active).
Take `CCCC1COC(Cn2cncn2)(c2ccc(Cl)cc2Cl)O1` (stereo unspecified): the compound was classed as inactive in experiment [9], in experiment [5] and in experiment [6].
For the compound `CC(C)(C)c1ccc(CSc2cnn(C(C)(C)C)c(=O)c2Cl)cc1`, the call in experiment [4], in experiment [5], in [6], in experiment [7] and in experiment [8] was inactive.
With `CCNc1nc(Cl)nc(NC(C)C)n1`, the result in [4], in [5], in [6] and in [8] was inactive. The AC50 in [6] is 3.42 µM (active).
With `COP(N)(=O)SC` (stereo unspecified), the call in experiment [4], in experiment [5], in experiment [6], in experiment [7] and in experiment [8] was inactive.
Regarding `CCOP(=S)(OCC)SCn1c(=O)oc2cc(Cl)ccc21`, the result in experiment [4], in experiment [5], in [6] and in experiment [8] was inactive. In [7], the AC50 was 12 µM (active).
For `Cc1ccc(-c2c(Cl)nc(C#N)n2S(=O)(=O)N(C)C)cc1`, the compound was classed as inactive in experiment [9], in experiment [4], in experiment [5], in [6], in experiment [7] and in experiment [8].
In the case of `CC(C)C1(C)N=C(c2nc3ccccc3cc2C(=O)O)NC1=O` (stereo unspecified), the outcome in experiment [4], in experiment [5], in experiment [6], in experiment [7] and in [8] was inactive.
Regarding `O=C(O)c1nc(Cl)ccc1Cl`, the call in experiment [5], in [6] and in [8] was inactive.
As for `C=CC1(C)OC(=O)N(c2cc(Cl)cc(Cl)c2)C1=O` (stereo unspecified), the compound was called inactive in experiment [4], in experiment [5], in [6], in experiment [7] and in experiment [8]. Besides, the figures for the AC50 in [6] and in experiment [7] were 50 µM (active) and 34.2 µM (active), respectively.
Consider `CCNc1nc(Cl)nc(NCC)n1`, for which the compound was classed as inactive in experiment [4], in experiment [5], in experiment [6], in experiment [7] and in experiment [8].
In the case of `CNC(=O)ON=CC(C)(C)SC`, the compound was classed as inactive in [5], in experiment [6], in experiment [7] and in experiment [8].
In the case of `N#Cc1nn(-c2c(Cl)cc(C(F)(F)F)cc2Cl)c(N)c1S(=O)C(F)(F)F` (stereo unspecified), the compound was classed as inactive in experiment [9], in [4], in experiment [5], in experiment [6] and in experiment [8]. Also, the AC50 in [7] is 33 µM (active).
For `COC(=O)N(OC)c1ccccc1COc1ccn(-c2ccc(Cl)cc2)n1`, the compound was classed as inactive in experiment [4], in experiment [5], in experiment [6] and in experiment [8]. Besides, the AC50 in experiment [7] was 1.45 µM (active).
Turning to `N#Cc1cc(Br)c(O)c(Br)c1`, the call in experiment [5] and in experiment [6] was inactive.
As for `CCOC(=O)CC(SP(=S)(OC)OC)C(=O)OCC` (stereo unspecified), the compound was called inactive in experiment [9], in experiment [5] and in experiment [6].
As to `COC(=O)C=C(C)OP(=O)(OC)OC`, the result in experiment [4], in experiment [5], in [6], in experiment [7] and in [8] was inactive.
